Our source for the growth values is PubChem BioAssay (NCI).

This is part of a sample that, as a whole, favours compounds with a hit. Of some 83,000 tested, about 20% had one in any assay.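 Single-dose data. Exposure time 48 hours. Values below 10 considered active.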 Values without a mark were called inactive. Calls of active or inactive are those of the source.

For the experiment, the system named is MDA-MB-468 breast. The experiment can be described thus: NCI-60 one-dose screen, 48 h (100 = growth as untreated, 0 = no growth, -100 = all killed). The settings on record: 10 µM unless noted.
On to `COc1cc(C2=NN(C(C)=O)C(c3cc(OC)c(OC)c(OC)c3)C2)ccc1O` (stereo not given), for which the growth was 15.9%. The figure for `O=CN1N=C(c2cccc(Nc3ccncc3)c2)CC1c1ccc2c(c1)OCO2` (stereo not given) is 88.7%; for `COC(=O)Nc1nc2ccc(C(=O)c3cccs3)cc2[nH]1` it is 5.96% (active); for `N#Cc1ccccc1-c1ccc(Cn2c(-c3cscn3)nc3c(Cl)cccc32)cc1` it is 55.7%. The figure for `CCOC(=O)c1c(NC(=O)c2ccc(F)cc2F)sc2c1CCC(=O)C2` is 95.2%. Regarding `O=C1NN(c2ccccc2)C(c2cccnc2)=N/C1=C\c1cccnc1`, the growth was 90%.

Turning to `c1ccc(-c2cc3n4c(-c5ccccc5)nn(-c5ccccc5)c4cnc-3n2)cc1`, the growth is 70.2%.

As for `NC(=O)c1cccc(-n2ccc3cc(NC(=O)Nc4cc(C(F)(F)F)cc(C(F)(F)F)c4)ccc32)n1`, the growth was 40.7%. Consider `O=c1[nH]ccc2nc(N3CCC(O)CC3)nc(Nc3ccc(N4CCOCC4)cc3)c12`, for which the growth is 159%. The figure for `N=C1CC(=O)NN1C(=O)CSc1nc2sc3c(c2c(=O)n1-c1ccc(Cl)cc1)CCCC3` is 106%; for `CC(CN1CCCCC1)NC(=O)c1scnc1-c1ccccc1` (stereo not given) it is 111%.

For the molecule `Cc1cc(N2CCN(c3ccnc4cc(Cl)ccc34)CC2)nc(N2CCOCC2)n1`, the growth is 68.7%. The figure for `CCOC(=O)c1c(CN2CCN(C)CC2)nc2ccc(Cl)cc2c1-c1ccccc1` is 63.7%. Consider `Nc1n[nH]c2ccc([C@@H]3Nc4ccc5[nH]ncc5c4[C@H]4[C@H]5CCC(C5)[C@H]43)cc12`, for which the growth was 28.1%.

With `N#CC1=C(c2ccc(Br)cc2)NC(SCC(=O)c2ccc(Br)cc2)NC1=O` (stereo not given), the growth was 113%. Next, `CCN1C(=O)/C(=C/N2N=C(c3ccc(Cl)cc3)CC2c2ccc(OC)cc2)SC1=S` (stereo not given): 93.3%; `CC(C)c1ccc(C(=O)OC(=O)c2ccc(C(C)C)cc2)cc1`: 110%; `O=c1cc(-c2ccccc2)oc2cc(OCc3cn(Cc4ccc(F)cc4)nn3)cc(OCc3cn(Cc4ccc(F)cc4)nn3)c12`: 38.7%. Next, `NS(=O)(=O)c1cc(C2(O)NC(=O)c3ccccc32)ccc1Cl` (stereo not given): 102%. The figure for `COc1ccc(C/C(C)=C(\c2ccc(Cl)cc2)c2ccc(OCCN3CCCC3)cc2)cc1` is 70%. For `CC(=O)c1c(-c2ccc(OC(F)(F)F)cc2)nc2ccccn12`, the growth was 94.7%. The figure for `C[C@H]1O[C@@H](O[C@H]2[C@@H](O)C[C@H](O[C@H]3[C@@H](O)C[C@H](O[C@H]4CC[C@]5(C)C6CC[C@]7(C)[C@@H](C8=CC(=O)OC8)CC[C@]7(O)C6CC[C@@H]5C4)O[C@@H]3C)O[C@@H]2C)C[C@H](O)[C@@H]1O` (stereo not given in full) is -60% (active). Take `COc1ccc(C(C(=O)O)c2ccc(OC)cc2)cc1`: the growth is 113%. With `O=C1OC2C(I)C3CC2C1C3c1ccccc1` (stereo not given), the growth was 91.5%.

Regarding `O=C1c2ccccc2-c2c1c1cccnc1c(=O)n2C[C@H](O)CO`, the growth was 88.4%.

Consider `Cn1cc(-c2csc(-c3cn(C(=O)OC(C)(C)C)c4ccc(Br)cc34)n2)c2cccnc21`, for which the growth was 104%. The figure for `N#Cc1c(N)nc(N)nc1Nc1ccc(Br)cc1` is 89.6%. For the molecule `CCCCCCCC/C=C/CCCCCCCC1=NC(C)(C)CN1c1ccccc1`, the growth was 85.7%. The figure for `COc1ccc(NC(=O)Nc2ccccc2CNc2nc(Nc3ccc(OCCN4CCCC4)cc3)ncc2Cl)cc1` is -43.5% (active). Next, `CN1CSC(=S)N(Cc2ccccc2)C1`: 7.55% (active); `COc1ccc2ncccc2c1Cc1c(OC)ccc2ncccc12`: 8.37% (active); `CC1(C)Nc2cccc3c(N=Nc4ccc(N=Nc5ccccc5)c5ccccc45)ccc(c23)N1`: 95.9%. For `COc1cc(C(=O)N/N=C/c2ccc(N(C)C)cc2)cc(OC)c1OC`, the growth was -12.5% (active). As for `CC/C=C\C[C@@H]1C/C=C2/C(=O)C=C[C@H]2C/C=C\CCCC(=O)O1`, the growth was -63.3% (active). Next, `O=Cc1ccc(Cl)c(Cl)c1`: 119%; `O=C(Nc1ccc(N=Cc2c(O)[nH]c3ccccc23)cc1)Nc1ccc(S(=O)(=O)Nc2ncccn2)cc1`: 116%; `O=C(CCCCCCC(=O)Nc1ccccc1)NO`: 12.1%.

As to `CC(C)(C)c1cc(C[P+](c2ccccc2)(c2ccccc2)c2ccccc2)cc(C(C)(C)C)c1O`, the growth was -2.61% (active). On to `CN(CCc1ccccn1)c1ccccc1`, for which the growth is 113%. The figure for `CC(=O)OC1CC2C(C)(C)OC3CC(=O)OCC32C2CCC3(C)C(=CCC3c3ccoc3)C12C` (stereo not given) is 39.1%.
